Screens from PubChem BioAssay.
ZTA counter: counter-screen for EBNA-1 inhibitors: inhibitors of Epstein-Barr virus ZTA. P03206. 0.15% of 320,000 active. inhibition, % at 11 µM. AID 2234. ZTA-DNA binding, fluorescence polarization; in the data active means inhibition above about 33%
Target sequence (P03206 whole entry, looked up): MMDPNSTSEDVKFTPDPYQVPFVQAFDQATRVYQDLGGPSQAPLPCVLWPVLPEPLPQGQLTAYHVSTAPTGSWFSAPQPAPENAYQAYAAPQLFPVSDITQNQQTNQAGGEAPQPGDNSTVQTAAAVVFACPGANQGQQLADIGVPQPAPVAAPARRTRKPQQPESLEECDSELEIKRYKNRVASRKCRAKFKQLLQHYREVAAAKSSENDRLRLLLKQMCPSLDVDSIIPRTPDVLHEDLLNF
NALP1 yeast inh: NALP1 inhibition. S. cerevisiae NALP1/ASC/caspase-1 growth, X-gal OD620, 72 h. inhibition, % at 10 µM. 0.61% of 280,000 active. AID 2071; in the data active means inhibition mostly above about 24%, no sharp cut-off; inactive means mostly below about 32%
dFosB activator: mouse delta FosB homodimer activation; activation, % at 25 µM; 0.99% of 340,000 active; P13346; purified delta FosB, TAMRA-CDK5 oligo fluorescence polarization; percent of positive-control signal above neutral wells; AID 493131;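 active means mean activation above about 17%, with every replicate also reaching it, limit read from the data, passing the limit was not always enough; inconclusive means only one of the two conditions met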
Target sequence (P13346 whole entry, looked up): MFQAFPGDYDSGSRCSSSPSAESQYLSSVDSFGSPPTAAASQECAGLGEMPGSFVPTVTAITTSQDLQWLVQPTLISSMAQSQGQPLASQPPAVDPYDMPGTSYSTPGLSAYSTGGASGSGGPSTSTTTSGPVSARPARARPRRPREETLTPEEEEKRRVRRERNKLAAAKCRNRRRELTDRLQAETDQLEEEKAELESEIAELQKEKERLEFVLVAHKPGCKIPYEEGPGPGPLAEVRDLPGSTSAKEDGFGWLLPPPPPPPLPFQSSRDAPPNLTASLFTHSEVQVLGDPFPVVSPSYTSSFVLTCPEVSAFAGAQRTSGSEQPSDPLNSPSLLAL
EBNA-1 inhibitor: blocks EBNA-1 binding to DNA. EBNA-1 DNA binding, fluorescence polarization. inhibition, % at 14.8 µM. 0.34% of 300,000 active. AID 1950; in the data active means inhibition above about 28%
PolyA inh: yeast polyadenylation inhibition. S. cerevisiae SKY197-pL101 polyadenylation reporter, beta-gal luminescence; efflux-impaired pdr1/pdr3 knockout yeast; score 100 = 6 SD above DMSO. activity score, % at 12 µM. 0.02% of 300,000 active. AID 1875;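 active means lowest replicate activity score at least 50, where 100 means six control SD above control mean; inconclusive means lowest score under 50 but half or more replicates reach 50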;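 further: yeast exposed to compound for 9 h at 30 °C; higher score means more reporter readthrough which indicates perturbed polyadenylation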
NLRP3 yeast inh: blocks the NALP3 inflammasome reconstituted in yeast. inhibition, % at 10 µM. 0.39% of 330,000 active. Yeast reconstituted NLRP3/ASC/caspase-1, beta-gal luminescence, 24 h. AID 2825;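 active means inhibition of 50% or more; inactive means inhibition below 50%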;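 further: plate controls were induced DMSO wells for no effect and uninduced yeast grown without galactose for full effect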
An asterisk follows results filed as active; ? = inconclusive; · = not tested or not shown. A selection: hits, their analogues and other compounds. The true share with any hit is near 2.2%.

SMILES | ZTA counter | NALP1 yeast inh | dFosB activator | EBNA-1 inhibitor | PolyA inh | NLRP3 yeast inh
COc1ccc(C(=O)NCc2ccc(F)cc2)cc1S(=O)(=O)N1CCCC1 | · | · | -4.8 | · | · | 18.3
CCCCCCCCCCOC(=O)Cn1c(COc2ccccc2OC)[n+](C)c2ccccc21 | 9.4 | 37.4* | 25.1* | 2.1 | -5.3 | 24.6
O=c1[nH]c(=S)[nH]c2c1C(c1ccc(Br)cc1)c1c([nH]c(=S)[nH]c1=O)O2 | 66.6* | -15.4 | -12.6 | 30.9* | -1.1 | ·
CN(C)CCCN(C(=O)c1ccc2c(c1)CCCC2)c1nc2ccc(F)cc2s1 | -1.8 | 46.8* | 6.7 | -1.3 | -6.0 | 40.6
Cc1cc(C(=O)Cn2c(CO)nc3ccccc32)c(C)n1C | -3.7 | -13.7 | -3.4 | -5.6 | -15.4 | 2.2
Cn1c(=O)c2c(ncn2CC(=O)Nc2nc(-c3ccccc3Cl)cs2)n(C)c1=O | -8.6 | -3.7 | -0.8 | 27.5* | 2.4 | -7.8
CN1CCc2[nH]c3ccc(C(=O)NN)cc3c2C1 | 2.6 | 14.4 | 20.4* | -6.9 | 0.4 | 3.5
COc1ccc(-c2cn3c(C)c(C(=O)Nc4ccncc4)sc3n2)cc1 | 12.3 | -25.1 | 1.6 | 6.1 | -18.6 | 7.7
CN(C)CCNc1ccc(CO)c2sc3ccc(O)cc3c(=O)c12 | · | · | 38.2* | · | · | ·
Cc1cc(Br)ccc1OCCNCc1ccccc1 | 6.6 | 29.2* | 0.5 | -3.1 | -13.1 | 43.6
C=C(C)CNC(=S)N/N=C/c1ccc([N+](=O)[O-])cc1 | -4.8 | 32.2* | 1.1 | -1.1 | -4.3 | 20.7
O=C(CSc1nnnn1-c1ccc(Cl)cc1)NC1CCS(=O)(=O)C1 (centres undefined) | · | · | 0.1 | · | · | -8.7
Cc1cccc(NC(=O)CNC(=O)COc2ccc(-c3ccc(C#N)cc3)cc2)c1C | -8.0 | 30.0 | ? | -7.7 | 4.8 | 5.2
CC1=CC(C)(C)Nc2ccc(OC(=O)CN3C(=O)c4ccccc4C3=O)cc21 | 12.2 | 64.2* | -0.7 | -3.4 | 14.0 | 8.8
COc1ccc(C2(CNC(=O)c3ccc(N)cc3)CCCC2)cc1 | 6.7 | 42.2* | -4.6 | -2.2 | 5.0 | 9.0
COc1ccc(C)cc1NC(=O)C1CCCN(S(=O)(=O)c2ccc(-n3cnnn3)cc2)C1 (centres undefined) | -9.1 | -9.4 | -1.6 | -18.2 | 1.8 | 5.6
NNc1nc(-c2ccccc2)cc(-c2ccc(Br)cc2)n1 | 10.6 | -1.9 | -3.4 | 10.3 | -0.6 | 16.5
CC(=O)Nc1nn(C)c2nc(C)cc(C)c12 | 25.7 | -27.9 | -16.1 | 2.4 | -23.0 | 10.8
Cc1cc(C)c2sc(N(CCCN(C)C)C(=O)c3ccc(S(=O)(=O)N4CCc5ccccc5C4)cc3)nc2c1 | 24.9 | · | 100.4* | -3.1 | 0.7 | 13.6
O=C(CNC(=O)Cn1cnc2sc3c(c2c1=O)CCCC3)NCc1ccccn1 | -3.1 | 11.0 | 1.0 | -6.4 | 12.7 | 8.3
CCOc1ccc(NC(=O)C/C(C)=N/NC(=O)COc2ccc(Br)cc2C)cc1 | -2.0 | 1.0 | -23.3 | 2.1 | 1.6 | 1.4
O=C(CCC(=O)Nc1ccc(F)cc1)N/N=C/c1ccccc1 | -5.9 | 12.1 | 18.3* | 14.8 | 7.5 | 10.1
COc1ccc(C(=O)C(CN2CCOCC2)c2ccccc2)cc1F (centres undefined) | · | 40.7* | -7.5 | · | -3.5 | ·
Cc1ccc(CNC(=O)Nc2ccc3c(c2)N(C)C(=O)CS3)cc1 | 5.6 | 30.7* | 1.8 | 6.2 | 6.9 | 26.5
CCOC(=O)C1=C(C)NC2=C(C(=O)c3ccccc32)C1c1ccc(O)cc1 (centres undefined) | -26.1 | 27.0 | -3.1 | 4.4 | -9.4 | 11.8
SMILES | ZTA counter | NALP1 yeast inh | dFosB activator | EBNA-1 inhibitor | PolyA inh | NLRP3 yeast inh
COC(=O)c1ccccc1S(=O)(=O)NNC(=O)c1nn(C)c(=O)c2ccccc12 | · | · | -0.2 | · | · | 1.7
Cc1cc(C(=O)CN2CCN(CC(=O)Nc3ccc(F)cc3)CC2)c(C)n1C1CC1 | 8.3 | · | -11.0 | · | · | 5.0
O=C(NC(=S)Nc1cccnc1)c1cc2ccccc2o1 | -11.8 | 47.2* | -10.7 | 0.4 | -3.2 | 37.0
O=C(CC1NCCNC1=O)Nc1ccc([N+](=O)[O-])cc1 (centres undefined) | -15.4 | 32.5* | 6.5 | -21.1 | 18.8 | 14.9
O=C(Nc1ccc(OC(F)(F)F)cc1)Nc1cccc([N+](=O)[O-])c1 | -19.9 | 59.4* | 3.2 | 2.2 | -15.9 | 43.2
COc1ccc(CCNc2c3ccccc3nc3ccccc23)cc1OC | -6.3 | -2.7 | 29.6* | 2.4 | 3.4 | 4.6
CNC(=O)CSCc1cnn(-c2ccccc2)c1-n1cccc1 | 2.8 | 41.2* | -1.8 | -0.5 | -14.6 | 8.1
CCNc1nc(NC(C)C)nc(NC(C)(C)C)n1 | -5.9 | 30.0* | -10.6 | -21.0 | 10.7 | 16.0
Nc1c2c(nc3sc4c(c13)CCCCC4)CCCCC2 | -6.2 | 63.8* | 7.9 | -1.9 | 0.6 | 17.2
CSc1nsc(SCC(=O)Nc2ccc3c(c2)OCCO3)n1 | 1.4 | 27.2 | -2.4 | -1.3 | 3.8 | 3.2
O=C(Oc1cccc(-n2cnnn2)c1)C1CCCCC1 | 6.5 | 5.3 | -4.6 | 0.4 | · | -8.5
OC(CSc1c(Cl)cccc1Cl)CN1CCN(c2ccccc2F)CC1 (centres undefined) | 1.0 | 59.5* | -7.7 | -6.0 | 6.7 | 22.2
O=C(Cc1cccc(F)c1)N1CCOCC1 | · | · | 4.6 | · | · | ·
Nc1ccc(C2=Nc3cccc4cccc(c34)N2)cc1 | · | 17.1 | 40.5* | · | 18.2 | ·
COc1cc(/C=C2/CC/C(=C/c3ccc(O)c(OC)c3)C2=O)ccc1O | -9.9 | · | -26.2 | -1.1 | 61.4* | 1.0
CCN1CCCC1CNC(=O)c1ccc2c(c1)NC(=O)/C(=C\c1ccc(C)cc1)S2 (centres undefined) | 1.9 | 29.6 | 39.2* | -13.8 | 13.1 | 5.3
Oc1ccc(O)c(/C(=N/Nc2ccccc2)c2ccccc2)c1 | -15.3 | 41.6* | · | -4.1 | -16.1 | 5.2
COc1ccc(-c2csc(NC(=O)c3ccccc3Br)c2C(=O)O)cc1 | 3.7 | 11.3 | 4.6 | 9.2 | 17.1 | 42.4
COc1nc(NCCc2ccc(OC)c(OC)c2)nc(OC)n1 | -3.9 | 2.6 | -6.1 | -1.9 | 0.3 | 7.3
COc1ccc(C2NCCc3c2[nH]c2ccccc32)cc1CN1CCc2cc(OC)c(OC)cc2C1C (centres undefined) | · | · | 63.3* | · | -0.5 | ·
CCCC(=O)Nc1nc(-c2ccc(Cl)s2)cs1 | 8.5 | 5.2 | -2.9 | 1.4 | -15.7 | 42.9
O=C(Nc1ccc2oc(=O)ccc2c1)c1ccco1 | 1.5 | 7.0 | -11.5 | -17.0 | 9.4 | 2.7
Cc1ccccc1C(=O)N1CCC(C(=O)Nc2cc(C(F)(F)F)ccc2N2CCCC2)CC1 | -3.1 | · | -22.0 | 9.3 | -15.5 | 8.9
Cc1cccc(Nc2nc(NCCCN3CCOCC3)nc(N)c2[N+](=O)[O-])c1 | -7.4 | 30.4 | 36.9* | -6.1 | 14.8 | 3.5
CCOC(=O)c1c(C)nc2sc(C(=O)Nc3ccc(OC)cc3)c(N)c2c1-c1ccc(OC)cc1 | -0.6 | -3.0 | -11.8 | -12.3 | 1.8 | -4.6
CCN(CC)CCNC(=O)Cn1cnc2sc(C)c(S(=O)(=O)N3CC(C)CC(C)C3)c2c1=O (centres undefined) | -16.1 | 10.2 | 1.9 | -3.2 | 10.7 | 10.6
COc1ccccc1CNC(=O)COc1ccccc1C | · | 14.9 | -2.9 | · | 4.3 | 35.9
